Measurements published in ChEMBL document CHEMBL2218924, “A broad activity screen in support of a chemogenomic map for kinase signalling research and drug discovery” (Biochem J, 2013).

The molecules below were run against T1, Serine/threonine-protein kinase BRSK1 (Homo sapiens) (UniProt Q8TDC3). Settings: at 1 µM.
T1 sequence (whole entry): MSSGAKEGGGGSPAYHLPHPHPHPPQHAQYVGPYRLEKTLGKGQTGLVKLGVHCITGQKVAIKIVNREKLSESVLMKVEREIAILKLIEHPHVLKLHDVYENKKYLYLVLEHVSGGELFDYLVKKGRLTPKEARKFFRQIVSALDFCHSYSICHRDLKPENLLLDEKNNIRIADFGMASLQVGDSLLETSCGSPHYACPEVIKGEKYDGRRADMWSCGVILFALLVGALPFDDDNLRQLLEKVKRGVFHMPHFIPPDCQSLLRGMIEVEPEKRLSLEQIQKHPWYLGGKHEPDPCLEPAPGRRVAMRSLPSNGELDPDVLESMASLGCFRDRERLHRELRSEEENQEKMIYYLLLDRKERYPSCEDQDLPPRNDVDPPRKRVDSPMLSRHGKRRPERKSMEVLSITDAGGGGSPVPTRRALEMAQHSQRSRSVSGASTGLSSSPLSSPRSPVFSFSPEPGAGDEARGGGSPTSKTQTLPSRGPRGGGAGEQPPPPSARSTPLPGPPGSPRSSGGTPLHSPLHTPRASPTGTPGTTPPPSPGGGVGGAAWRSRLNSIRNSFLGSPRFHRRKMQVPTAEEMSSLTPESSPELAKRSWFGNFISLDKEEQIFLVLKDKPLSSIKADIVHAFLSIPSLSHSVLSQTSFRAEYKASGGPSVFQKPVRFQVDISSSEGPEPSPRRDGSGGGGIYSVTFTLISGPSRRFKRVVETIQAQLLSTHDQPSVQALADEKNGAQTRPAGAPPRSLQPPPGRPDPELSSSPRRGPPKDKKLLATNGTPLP
In the case of `CC[n+]1c(/C=C/N(C)c2ccccc2)n(-c2ccccc2)c2ccc(-c3nc4ccccc4s3)cc21`, the residual activity is reported as 59%.
`CCC(=O)Nc1ccc2ncnc(Nc3cccc(Br)c3)c2c1` gave a residual activity of 55%.
Work on `COc1cc2ncnc(Nc3ccc(O)c(Br)c3)c2cc1OC` yielded a residual activity of 17%.
`O=C1NC(=O)c2c1c1c3ccccc3[nH]c1c1[nH]c3cc(Br)ccc3c21` gave a residual activity of 82%.
`Cc1cc(Nc2nc(-c3ccccc3)nc3ccccc23)n[nH]1` gave a residual activity of 57%.
Work on `CN(C)CCCn1cc(C2=C(c3c[nH]c4ccccc34)C(=O)NC2=O)c2ccccc21` yielded a residual activity of 42%.
For `Oc1c2ccccc2c2c3c(cccc13)N=N2`, the residual activity was 38%.
`c1ccc(-c2n[nH]cc2-c2ccnc3ccccc23)nc1` gave a residual activity of 104%.
In the case of `CC(=O)c1ccc(N2CCOCC2)cc1O`, the residual activity is reported as 93%.
`CCN(CC)C(=O)c1ccc(Nc2nc(OCC3CCCCC3)c3nc[nH]c3n2)cc1` gave a residual activity of 62%.
Work on `Nc1nc(Nc2ccc(S(N)(=O)=O)cc2)nn1C(=S)Nc1c(F)cccc1F` yielded a residual activity of 0%.
In the case of `Oc1ccc(Nc2nc(-c3ccc(Cl)cc3)cs2)cc1`, the residual activity is reported as 81%.
For `CNc1cc2c(Nc3cccc(Br)c3)ncnc2cn1`, the residual activity was 34%.
`COc1cc2ncnc(Nc3ccc(Oc4ccccc4)cc3)c2cc1OC` was tested, and the residual activity was 55%.
Molecule `C[C@@H](N)[C@H]1CC[C@H](C(=O)Nc2ccncc2)CC1` has a residual activity of 106%.
Work on `O=C(O)c1ccc2c3c1cccc3c(=O)n1c3ccccc3nc21` yielded a residual activity of 84%.
Molecule `Cc1nc2cc3nc(-c4cccs4)cnc3cc2n1C` has a residual activity of 68%.
In the case of `N#C/C(=C(\N)Sc1ccc(N)cc1)c1ccccc1C(F)(F)F`, the residual activity is reported as 85%.
With `c1ccc2c(-c3ccncc3)c[nH]c2c1` the residual activity was 52%.
For `COc1cc2ncnc(Nc3ccc(NC(=O)c4ccccc4)cc3)c2cc1OC`, the residual activity was 67%.
`COc1cc2ncc(-c3ccccc3)nc2cc1OC` showed a residual activity of 96%.
`CC#CC(=O)Nc1cc2c(Nc3ccc(F)c(Cl)c3)ncnc2cn1` was tested, and the residual activity was 87%.
Work on `Cc1nc(-c2ccccc2)c(-c2ccncc2)o1` yielded a residual activity of 103%.
For `Ic1cccc(CSc2nnc(-c3ccncc3)o2)c1`, the residual activity was 84%.
In the case of `Cc1cncc2cccc(S(=O)(=O)N3CCCN(C(=O)CN)C[C@H]3C)c12`, the residual activity is reported as 57%.
`COc1ccc(OC)c2c(=S)c3ccccc3[nH]c12` showed a residual activity of 78%.
With `O=C(Nc1cccc(Nc2cc(Nc3cccc(C(F)(F)F)c3)ncn2)c1)C1CC1` the residual activity was 67%.
For `Cc1cccc(-c2[nH]c(C(C)(C)C)nc2-c2ccc3c(c2)OCO3)n1`, the residual activity was 97%.

The molecules below were run against T1, Serine/threonine-protein kinase BRSK1 (Homo sapiens). Settings: at 10 µM.
For `CC[n+]1c(/C=C/N(C)c2ccccc2)n(-c2ccccc2)c2ccc(-c3nc4ccccc4s3)cc21`, the residual activity was 68%.
`CCC(=O)Nc1ccc2ncnc(Nc3cccc(Br)c3)c2c1` showed a residual activity of 17%.
For `COc1cc2ncnc(Nc3ccc(O)c(Br)c3)c2cc1OC`, the residual activity was 22%.
`O=C1NC(=O)c2c1c1c3ccccc3[nH]c1c1[nH]c3cc(Br)ccc3c21` was tested, and the residual activity was 55%.
In the case of `Nc1ccc2ncnc(NCCc3ccc(Oc4ccccc4)cc3)c2c1`, the residual activity is reported as 49%.
`Cc1cc(Nc2nc(-c3ccccc3)nc3ccccc23)n[nH]1` was tested, and the residual activity was 12%.
`CN(C)CCCn1cc(C2=C(c3c[nH]c4ccccc34)C(=O)NC2=O)c2ccccc21` showed a residual activity of 39%.
Molecule `Oc1c2ccccc2c2c3c(cccc13)N=N2` has a residual activity of 29%.
For `c1ccc(-c2n[nH]cc2-c2ccnc3ccccc23)nc1`, the residual activity was 58%.
`CC(=O)c1ccc(N2CCOCC2)cc1O` showed a residual activity of 95%.
In the case of `CCN(CC)C(=O)c1ccc(Nc2nc(OCC3CCCCC3)c3nc[nH]c3n2)cc1`, the residual activity is reported as 15%.
`Nc1nc(Nc2ccc(S(N)(=O)=O)cc2)nn1C(=S)Nc1c(F)cccc1F` showed a residual activity of 0%.
Molecule `Oc1ccc(Nc2nc(-c3ccc(Cl)cc3)cs2)cc1` has a residual activity of 90%.
In the case of `CNc1cc2c(Nc3cccc(Br)c3)ncnc2cn1`, the residual activity is reported as 8%.
Work on `COc1cc2ncnc(Nc3ccc(Oc4ccccc4)cc3)c2cc1OC` yielded a residual activity of 60%.
In the case of `C[C@@H](N)[C@H]1CC[C@H](C(=O)Nc2ccncc2)CC1`, the residual activity is reported as 107%.
Molecule `O=C(O)c1ccc2c3c1cccc3c(=O)n1c3ccccc3nc21` has a residual activity of 46%.
Molecule `Cc1nc2cc3nc(-c4cccs4)cnc3cc2n1C` has a residual activity of 75%.
Molecule `N#C/C(=C(\N)Sc1ccc(N)cc1)c1ccccc1C(F)(F)F` has a residual activity of 74%.
For `c1ccc2c(-c3ccncc3)c[nH]c2c1`, the residual activity was 59%.
Work on `COc1cc2ncnc(Nc3ccc(NC(=O)c4ccccc4)cc3)c2cc1OC` yielded a residual activity of 63%.
For `COc1cc2ncc(-c3ccccc3)nc2cc1OC`, the residual activity was 86%.
With `CC#CC(=O)Nc1cc2c(Nc3ccc(F)c(Cl)c3)ncnc2cn1` the residual activity was 81%.
`Cc1nc(-c2ccccc2)c(-c2ccncc2)o1` was tested, and the residual activity was 85%.
Molecule `Ic1cccc(CSc2nnc(-c3ccncc3)o2)c1` has a residual activity of 87%.
For `O=C1Nc2ccc(Br)cc2/C1=C\c1cc2c([nH]1)CCCC2`, the residual activity was 105%.
Work on `Cc1cncc2cccc(S(=O)(=O)N3CCCN(C(=O)CN)C[C@H]3C)c12` yielded a residual activity of 66%.
`COc1ccc(OC)c2c(=S)c3ccccc3[nH]c12` showed a residual activity of 76%.
`O=C(Nc1cccc(Nc2cc(Nc3cccc(C(F)(F)F)c3)ncn2)c1)C1CC1` was tested, and the residual activity was 29%.
For `Cc1cccc(-c2[nH]c(C(C)(C)C)nc2-c2ccc3c(c2)OCO3)n1`, the residual activity was 106%.
